According to PubChem BioAssay (Tox21):
Records with an inconclusive call do not appear. Unmarked numbers belong to inactive results. Active and inactive are the calls of the source. Unless noted, calls follow the shape of the dose curve; as a rule, active = well fitted cell-killing curve with a large enough effect in the repeat runs (not every such curve was filed as active); inconclusive = weak or mixed curves, or effect the other way; inactive = no such curve, though single readings can be large or run the other way.

Test system: not listed separately
Assay: qHTS assay to identify small molecule agonists of the farnesoid-X-receptor (FXR) signaling pathway - cell viability counter screen (AID 743218; active = well fitted cell-killing curve with a large enough effect in the repeat runs; also: nearly all actives have a fitted effect of over 45% in size)
Settings: FXR-bla HEK293T viability, CellTiter-Glo luminescence, 16 h; series mostly up to 62.6 µM; viability change, negative = cytotoxic: at the top concentration
Outline: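 Viability of FXR-bla HEK 293T cells is measured by ATP-based CellTiter-Glo luminescence following 16 h compound treatment at 37 C and a prior 2 h room-temperature beta-lactamase substrate step.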
% is scaled to controls: 0 for no effect and ±100 for the full control effect.

For CC[C@@H](N)CO, which “viability change, negative = cytotoxic” value is on record?
The value was -0.959% [at 81.1 µM].

For Nc1cc(S(=O)(=O)O)cc2cc(S(=O)(=O)O)cc(O)c12, which “viability change, negative = cytotoxic” value is on record?
Its value is 0%.

With Nc1ccc2cc3ccccc3cc2c1 as the compound, how does the Potency read?
Its Potency is “inactive”.

With CNC1(C)C2CCC(C2)C1(C)C (stereo not drawn) as the compound, how does the “viability change, negative = cytotoxic” value read?
The value was 15.2%.

For CC(=O)O[C@]1(C(C)=O)CC[C@H]2[C@@H]3C[C@H](C)C4=CC(=O)CC[C@]4(C)[C@H]3CC[C@@]21C, which Potency is on record?
The Potency was “inactive”.

For c1ccc2n[nH]nc2c1, which Potency is on record?
The Potency was “inactive”.

For c1ccc2cc3c(ccc4ccccc43)cc2c1, which Potency is on record?
The Potency was “inactive”.

Which Potency does the source give for CCn1c2ccccc2c2cc(N)ccc21 here?
The Potency was “inactive”.

Which “viability change, negative = cytotoxic” value does the source give for CCN(CC)C(=O)Nc1ccc(OCC(O)CNC(C)(C)C)c(C(C)=O)c1 (stereo not drawn) here?
Its value is 4.78%.

With Cc1cc(C(C)(C)C)c(O)c(C(C)(C)C)c1 as the compound, how does the Potency read?
Its Potency is “inactive”.

For NNCCc1ccccc1, which Potency is on record?
Its Potency is “inactive”.

For CC(C)(C)NC(=O)[C@@H]1CN(Cc2cccnc2)CCN1C[C@@H](O)C[C@@H](Cc1ccccc1)C(=O)N[C@H]1c2ccccc2C[C@H]1O, which Potency is on record?
Its Potency is “inactive”.

For CC(C)CCOCc1ccccc1, which “viability change, negative = cytotoxic” value is on record?
Its value is -17.3%.

Target: Bile acid receptor (Homo sapiens) (UniProt Q96RI1)
Sequence (Q96RI1 whole entry, looked up): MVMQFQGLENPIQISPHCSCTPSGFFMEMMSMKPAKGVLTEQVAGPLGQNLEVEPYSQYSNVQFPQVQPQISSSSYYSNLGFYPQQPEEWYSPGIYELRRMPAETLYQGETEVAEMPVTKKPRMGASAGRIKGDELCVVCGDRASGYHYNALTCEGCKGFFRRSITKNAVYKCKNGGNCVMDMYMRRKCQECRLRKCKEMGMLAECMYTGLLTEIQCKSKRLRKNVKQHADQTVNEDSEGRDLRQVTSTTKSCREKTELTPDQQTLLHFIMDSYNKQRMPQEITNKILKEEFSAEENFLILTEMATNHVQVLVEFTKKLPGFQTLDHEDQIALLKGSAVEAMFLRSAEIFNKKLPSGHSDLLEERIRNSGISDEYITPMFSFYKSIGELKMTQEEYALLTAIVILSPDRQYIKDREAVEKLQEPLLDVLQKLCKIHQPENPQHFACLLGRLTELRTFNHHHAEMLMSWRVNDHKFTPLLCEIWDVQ
Assay: qHTS assay to identify small molecule agonists of the farnesoid-X-receptor (FXR) signaling pathway (AID 743220; active = well fitted activation curve with a large enough effect in the signal ratio in the repeat runs, not every such curve was filed as active; the % refers to the signal ratio)
Settings: HEK293T FXR-UAS-bla, beta-lactamase FRET ratio, 16 h; series mostly up to 62.6 µM; activation: at the top concentration
Outline: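 FXR-UAS-bla HEK 293T cells carrying a UAS-driven beta-lactamase reporter were plated for 5 h at 37C/5% CO2, then exposed to DMSO-dissolved Tox21 10K compounds for 16 h at 37C. A LiveBLAzer B/G FRET substrate was loaded for 2 h at room temperature before fluorescence reading.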

For CCc1cc(C(C)(C)C)c(O)c(C(C)(C)C)c1, which “activation” value is on record?
Its value is 10.1% [at 81.1 µM].

With NCCCCCC(=O)O as the compound, how does the “activation” value read?
Its value is -2.39%.

With CC(C)(C)NCC(O)COc1ccccc1OCC1CCCO1 (stereo not drawn) as the compound, how does the “activation” value read?
Its value is 0.517%.

With CCC(=O)/C=C/C1C(C)=CCCC1(C)C (stereo not drawn) as the compound, how does the Potency read?
The Potency was “inactive”.

With NC(N)=Nc1nc(CSCC/C(N)=N/S(N)(=O)=O)cs1 as the compound, how does the Potency read?
Its Potency is “inactive”.

For CC(=O)OCC1=C(C(=O)O)N2C(=O)[C@@H](NC(=O)Cc3cccs3)[C@H]2SC1, which “activation” value is on record?
The value was -0.576%.

Which “activation” value does the source give for OCC(CO)N[C@H]1C[C@](O)(CO)[C@@H](O)[C@H](O)[C@H]1O here?
The value was 4.14%.

With CC1COC(=O)O1 (stereo not drawn) as the compound, how does the Potency read?
The Potency was “inactive”.

Which Potency does the source give for C=C(C)C1CC=C(C)C(OC(C)=O)C1 (stereo not drawn) here?
The Potency was “inactive”.

For Cc1scc2c1N(C(=O)CN1CCN(C)CC1)c1ccccc1NC2=O, which “activation” value is on record?
The value was 1.07%.

For O=S(=O)(O)c1ccc2nc(-c3ccccc3)[nH]c2c1, which Potency is on record?
The Potency was “inactive”.

With CCC[C@H](N[C@@H](C)C(=O)N1[C@H](C(=O)O)C[C@@H]2CCCC[C@@H]21)C(=O)OCC as the compound, how does the “activation” value read?
Its value is 0.299%.

For CCCCCCCCCCCC[N+](C)(C)C, which “activation” value is on record?
The value was -0.89%.

Which “activation” value does the source give for Nc1cc(S(=O)(=O)O)cc2cc(S(=O)(=O)O)cc(O)c12 here?
Its value is -0.199%.

For CNC1(C)C2CCC(C2)C1(C)C (stereo not drawn), which “activation” value is on record?
Its value is -0.51%.

For CC(=O)O[C@]1(C(C)=O)CC[C@H]2[C@@H]3C[C@H](C)C4=CC(=O)CC[C@]4(C)[C@H]3CC[C@@]21C, which “activation” value is on record?
The value was -0.273%.

For CCc1ccc(C(c2ccc(CC)cc2)C(Cl)Cl)cc1, which Potency is on record?
The Potency was “inactive”.

With c1ccc2cc3c(ccc4ccccc43)cc2c1 as the compound, how does the “activation” value read?
Its value is -0.948%.

With Cc1cc(C(C)(C)C)c(O)c(C(C)(C)C)c1 as the compound, how does the Potency read?
The Potency was “inactive”.

Test system: not listed separately
Assay: qHTS assay to identify small molecule antagonists of the farnesoid-X-receptor (FXR) signaling pathway - cell viability counter screen (AID 743221); also: nearly all actives have a fitted effect of over 50% in size; also: potency is read from the fitted curve at half-maximal effect
Settings: FXR-bla HEK293T viability, CellTiter-Glo luminescence, 16 h; series mostly up to 62.6 µM; activity change, negative = cytotoxicity: at the top concentration
Outline: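 After a 5 h settling period, FXR-bla HEK 293T cells receive compound and chenodeoxycholic acid (50 uM final) and incubate 16 h at 37 C; CellTiter-Glo luminescence, read after 30 min at room temperature, reports cell viability.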

Which Potency does the source give for CCc1cc(C(C)(C)C)c(O)c(C(C)(C)C)c1 here?
Its Potency is “inactive”.

Which Potency does the source give for COC(=O)[C@H]1[C@H]2C[C@@H]3c4[nH]c5cc(OC)ccc5c4CCN3C[C@H]2C[C@@H](OC(=O)c2cc(OC)c(OC)c(OC)c2)[C@@H]1OC here?
The Potency was “inactive”.

For NCCCCCC(=O)O, which “activity change, negative = cytotoxicity” value is on record?
Its value is 1.6%.

With CCCCCCCCCCCCCCCCCl as the compound, how does the “activity change, negative = cytotoxicity” value read?
Its value is 4.15% [at 29.1 µM].

For CC(C)(C)NCC(O)COc1ccccc1OCC1CCCO1 (stereo not drawn), which “activity change, negative = cytotoxicity” value is on record?
The value was -8.38%.

Which “activity change, negative = cytotoxicity” value does the source give for CC(N)=O here?
Its value is -0.612% [at 232 µM].

For O=Nc1ccc(Nc2ccccc2)cc1, which Potency is on record?
The Potency was 39.1 µM (active).

With O=c1n(CC2CO2)c(=O)n(CC2CO2)c(=O)n1CC1CO1 (stereo not drawn) as the compound, how does the Potency read?
The Potency was “inactive”.

For CCC(=O)/C=C/C1C(C)=CCCC1(C)C (stereo not drawn), which Potency is on record?
The Potency was “inactive”.

With NC(N)=Nc1nc(CSCC/C(N)=N/S(N)(=O)=O)cs1 as the compound, how does the Potency read?
The Potency was “inactive”.

Which “activity change, negative = cytotoxicity” value does the source give for CC(=O)CC(C)=O here?
Its value is -2.35% [at 81.1 µM].

Which “activity change, negative = cytotoxicity” value does the source give for CC(=O)OCC1=C(C(=O)O)N2C(=O)[C@@H](NC(=O)Cc3cccs3)[C@H]2SC1 here?
Its value is 7.34%.

Which “activity change, negative = cytotoxicity” value does the source give for OCC(CO)N[C@H]1C[C@](O)(CO)[C@@H](O)[C@H](O)[C@H]1O here?
The value was 4.92%.

Which Potency does the source give for CC1COC(=O)O1 (stereo not drawn) here?
Its Potency is “inactive”.

With Cc1occc(=O)c1OC(=O)C(C)C as the compound, how does the “activity change, negative = cytotoxicity” value read?
Its value is -10.7%.

For C=C(C)C1CC=C(C)C(OC(C)=O)C1 (stereo not drawn), which Potency is on record?
The Potency was “inactive”.

With Cc1scc2c1N(C(=O)CN1CCN(C)CC1)c1ccccc1NC2=O as the compound, how does the “activity change, negative = cytotoxicity” value read?
Its value is 0.608%.

With O=S(=O)(O)c1ccc2nc(-c3ccccc3)[nH]c2c1 as the compound, how does the Potency read?
The Potency was 7.39 µM (active).

With CCC[C@H](N[C@@H](C)C(=O)N1[C@H](C(=O)O)C[C@@H]2CCCC[C@@H]21)C(=O)OCC as the compound, how does the “activity change, negative = cytotoxicity” value read?
The value was 14.8%.

Which “activity change, negative = cytotoxicity” value does the source give for CCCCCCCCCCCC[N+](C)(C)C here?
The value was -0.863%.

Which Potency does the source give for Cc1cc(C2(c3cc(C)c(O)cc3C)OS(=O)(=O)c3ccccc32)c(C)cc1O here?
The Potency was “inactive”.

Which “activity change, negative = cytotoxicity” value does the source give for CC[C@@H](N)CO here?
The value was 7.25% [at 81.1 µM].

With Nc1cc(S(=O)(=O)O)cc2cc(S(=O)(=O)O)cc(O)c12 as the compound, how does the Potency read?
The Potency was “inactive”.

For Nc1ccc2cc3ccccc3cc2c1, which Potency is on record?
The Potency was “inactive”.

Which “activity change, negative = cytotoxicity” value does the source give for CNC1(C)C2CCC(C2)C1(C)C (stereo not drawn) here?
The value was -0.0373%.

Which Potency does the source give for CC(=O)O[C@]1(C(C)=O)CC[C@H]2[C@@H]3C[C@H](C)C4=CC(=O)CC[C@]4(C)[C@H]3CC[C@@]21C here?
Its Potency is “inactive”.

Which Potency does the source give for c1ccc2n[nH]nc2c1 here?
Its Potency is “inactive”.

With CCc1ccc(C(c2ccc(CC)cc2)C(Cl)Cl)cc1 as the compound, how does the Potency read?
Its Potency is “inactive”.

For c1ccc2cc3c(ccc4ccccc43)cc2c1, which Potency is on record?
The Potency was “inactive”.

Which Potency does the source give for CCn1c2ccccc2c2cc(N)ccc21 here?
The Potency was “inactive”.

With CCN(CC)C(=O)Nc1ccc(OCC(O)CNC(C)(C)C)c(C(C)=O)c1 (stereo not drawn) as the compound, how does the “activity change, negative = cytotoxicity” value read?
The value was 1.49%.

For Cc1cc(C(C)(C)C)c(O)c(C(C)(C)C)c1, which Potency is on record?
Its Potency is “inactive”.

For COc1cc(C(=S)N2CCOCC2)ccc1O, which “activity change, negative = cytotoxicity” value is on record?
The value was 3.93%.

With NNCCc1ccccc1 as the compound, how does the Potency read?
The Potency was “inactive”.

With CC(C)(C)NC(=O)[C@@H]1CN(Cc2cccnc2)CCN1C[C@@H](O)C[C@@H](Cc1ccccc1)C(=O)N[C@H]1c2ccccc2C[C@H]1O as the compound, how does the Potency read?
The Potency was “inactive”.

With CC(C)CCOCc1ccccc1 as the compound, how does the “activity change, negative = cytotoxicity” value read?
Its value is 1.79%.
